Giardia FBPA inh: blocks Giardia fructose-bisphosphate aldolase activity; actives 0.71% (n = 290,000); A8B2U2; purified Giardia FBPA; Potency, µM (doses to about 59.6 µM), most hits filed as inhibitors; active = well fitted curve in the direction sought with a large enough effect; inconclusive = small, poorly fitted or top-dose-only effect, or another doubt; inactive = no such curve, though single readings can be large; an effect the other way counts as inactive or inconclusive; also: nearly all actives have a fitted effect of over 55% in size
Target sequence (A8B2U2 whole entry, looked up): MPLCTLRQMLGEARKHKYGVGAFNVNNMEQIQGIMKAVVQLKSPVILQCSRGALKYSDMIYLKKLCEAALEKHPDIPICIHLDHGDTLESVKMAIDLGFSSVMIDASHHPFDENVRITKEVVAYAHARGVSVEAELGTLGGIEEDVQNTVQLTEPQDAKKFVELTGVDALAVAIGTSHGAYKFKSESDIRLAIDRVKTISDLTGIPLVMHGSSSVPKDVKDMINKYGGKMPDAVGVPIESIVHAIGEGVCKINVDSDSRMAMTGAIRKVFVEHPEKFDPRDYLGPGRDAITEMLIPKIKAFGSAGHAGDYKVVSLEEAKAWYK
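Giardia FBPA (40 nM reagent) was preincubated 10 min at RT with compound (up to 57.5 uM final), then substrate plus GAPDH/TPI/NAD/arsenate coupling system with diaphorase/resazurin was added; resorufin fluorescence (525/598 nm) was read after 20 min.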
AmpC detergent: AmpC beta-lactamase inhibition with detergent present | Potency, µM (top dose mostly 114 µM), usual class: inhibitors | AmpC hydrolysis of nitrocefin, absorbance 480 nm, 0.01% Triton | AID 485294 | actives 0.041% (n = 370,000) | P00811; active = well fitted curve in the direction sought with a large enough effect; inconclusive = small, poorly fitted or top-dose-only effect, or another doubt; inactive = no such curve, though single readings can be large; an effect the other way counts as inactive or inconclusive; also: nearly all actives have a fitted effect of over 25% in size
Target sequence (P00811 whole entry, looked up): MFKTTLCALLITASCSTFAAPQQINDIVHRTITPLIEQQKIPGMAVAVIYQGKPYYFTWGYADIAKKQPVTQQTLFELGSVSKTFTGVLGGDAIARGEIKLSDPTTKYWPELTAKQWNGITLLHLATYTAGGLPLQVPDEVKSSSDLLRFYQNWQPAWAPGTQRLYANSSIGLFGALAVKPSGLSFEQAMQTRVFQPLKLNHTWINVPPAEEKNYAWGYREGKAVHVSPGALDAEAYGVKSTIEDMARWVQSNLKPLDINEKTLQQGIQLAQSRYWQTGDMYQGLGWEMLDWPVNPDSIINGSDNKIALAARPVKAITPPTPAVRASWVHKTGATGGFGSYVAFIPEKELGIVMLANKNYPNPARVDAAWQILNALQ
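AmpC (5.3 nM in the dispensed reagent) in 20 mM phosphate pH 7.0 with 0.01% (detergent screen) or 0.0001% Triton X-100 was preincubated with compounds for 15 min at room temperature. Nitrocefin was then added from an 800 uM solution, and hydrolysis was followed at 480 nm.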
SARS PLP yeast: blocks SARS-CoV papain-like protease in a yeast assay. actives 0.19% (n = 330,000). S. cerevisiae expressing SARS-CoV PLpro, growth rescue. AID 485353. Potency, µM (top dose mostly 32.9 µM), hits mostly activators; also: nearly all actives have a fitted effect of over 55% in size
AmpC no deterg: AmpC beta-lactamase inhibition without detergent; P00811; AmpC nitrocefin hydrolysis, absorbance 480 nm, 0.0001% Triton; Potency, µM (titrated, usually from 57.1 µM), actives largely listed as inhibitors; actives 0.52% (n = 330,000); AID 485341; active = well fitted curve in the direction sought with a large enough effect; inconclusive = small, poorly fitted or top-dose-only effect, or another doubt; inactive = no such curve, though single readings can be large; an effect the other way counts as inactive or inconclusive; also: nearly all actives have a fitted effect of over 20% in size
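20 mM phosphate pH 7.0 + 0.01% (detergent screen) or 0.0001% Triton X-100; 5.3 nM AmpC reagent; cpd preinc 15 min RT; nitrocefin (800 uM stock) to start; A480 q20 s × 4 min; Activity was normalised to no-enzyme and no-compound control wells.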
NS1 inh: inhibitors of influenza NS1 protein function. AID 2326. actives 0.4% (n = 270,000). Potency, µM (highest dose often 46.1 µM); also: actives are rising curves; nearly all actives have a fitted effect of over 50% in size
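A cell-based growth assay was used: compounds that relieve NS1-induced slow growth of budding yeast raise OD600. Assay medium was yeast nitrogen base with ammonium sulphate and -URA supplement, pH 6.0, with 2% galactose.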
Flu NS1 inh: validation of influenza NS1 protein function inhibitors. 1,400 tested, under 10 active. activity change, negative = inhibition, % at 32.9 µM. shares compounds with NS1 inh. influenza NS1 function cell assay, 15-point titration
Flu PR8 replic: reduces influenza A/PR/8/34 replication in MDCK cells; virus titer (log TCID50), log10 TCID50 at 5 µM; MDCK infected influenza A/PR/8/34, virus titer TCID50; hits give low values; actives 30% (n = 95); shares compounds with NS1 inh; call rule not given here
Numbers stand for hits; – = inactive; ? = inconclusive; · = no result shown. Sampled rows, rich in hits. Any-hit rate of the full collection: about 1.4%. Unless noted, calls follow the shape of the full dose curve.

SMILES	Giardia FBPA inh	AmpC detergent	SARS PLP yeast	AmpC no deterg	NS1 inh	Flu NS1 inh	others
COc1ccccc1NS(=O)(=O)c1ccc(C)c(NC(=O)c2ccc(S(=O)(=O)N3CCCCCC3)cc2)c1	–	–	?	–	20µM	–
O=C(Cc1ccccc1)NCCN1CCCC1	–	?	–	–	2.8µM	–
CCCCOc1ccccc1NC(=O)c1ccc(=O)[nH]c1	–	–	–	–	?	–
Cn1c(SCC(=O)Nc2cccc3ccccc23)nc(O)cc1=O	–	?	–	?	3.55µM	–
CCNC(=O)CN(c1ccc(Cl)cc1)S(=O)(=O)c1ccccc1	–	–	–	–	–	·
O=C(Nc1cc(Oc2ccccc2)cc([N+](=O)[O-])c1)C12CC3CC(C1)CC(n1cnc(Cl)n1)(C3)C2	–	–	–	–	2.2µM	?
CC(/C=C/c1ccc(N(C)C)cc1)=N/N=C1/NC(=O)CC(C(=O)Nc2ccc(Cl)cc2)S1 (stereo not given)	–	–	–	–	10µM	–
Cc1ccc(S(=O)(=O)Nc2ccc3nc(-c4cccn4C)[nH]c3c2)cc1	–	–	–	–	1.6µM	–	Flu PR8 replic=–
Cc1ccc(Cl)cc1-n1c(=O)cc(N2CCN(C(=O)c3ccco3)CC2)[nH]c1=O	–	–	–	–	–	·
CC(C)(C)c1nnc(N/N=C/c2ccccc2)n(N)c1=O	–	–	–	–	?	?
NC(=O)c1ccc(-n2nnnc2SCC(=O)c2ccc(O)c(O)c2)cc1	–	–	–	–	·	·
CC(C)NC(=S)N/N=C/c1sc(N2CCCCC2)nc1-c1cccs1	–	–	?	–	–	·
COc1ccc(C(=O)NC(C)C2CC3CCC2C3)cc1 (stereo not given)	–	?	–	–	–	·
COC(=O)c1ccccc1NC(=O)C1CCCCC1C(=O)O (stereo not given)	–	?	–	–	5µM	–
Cc1ccc(-n2c(Cn3c(C)nc4ccccc43)n[nH]c2=S)cc1	–	–	–	–	?	–
C=CCNC(=O)/C(=C\C=C\c1ccccc1)NC(=O)c1ccc(OCCCC)cc1	·	–	–	–	11µM	?
O=S(=O)(c1ccc2c(c1)OCCCO2)N1CCNCC1	–	?	–	–	–	·
O=C(Nc1nc2ccc(S(=O)(=O)N3CCCCC3)cc2s1)c1ccncc1	–	–	–	–	10µM	–
COc1ccc(C(C(=O)NCC2CCCO2)N(Cc2ccc(F)cc2)C(=O)CNC(=O)c2ccco2)cc1OC (stereo not given)	–	–	–	–	–	·
O=C(Nc1ccc(Cl)c(Cl)c1)Nc1cc(S(=O)(=O)N2CCOCC2)ccc1N1CCCC1	–	?	?	–	11.2µM	–
COc1cc(/C=C\C(=O)NCc2ccc3c(c2)cc(C)n3C)cc(OC)c1OC	–	–	–	–	?	–
Cc1cc(NC(=O)COC(=O)c2cccc(S(=O)(=O)N3CCOCC3)c2)no1	–	–	–	–	–	·
C=CCc1ccc(OCCCOc2ccc(C)cc2OC)c(OC)c1	–	–	–	–	–	·
Cn1c(=O)[nH]c(=O)c2c1nc(Br)n2CC(O)COc1ccccc1 (stereo not given)	–	–	–	–	7.08µM	–
COc1ccc(C(=O)n2nc(C)cc2Nc2ccccc2)cc1	–	–	–	–	–	·
SMILES	Giardia FBPA inh	AmpC detergent	SARS PLP yeast	AmpC no deterg	NS1 inh	Flu NS1 inh	others
COc1ccc(C(=O)CC2(C(=O)O)CCCCC2)cc1	–	?	–	–	–	·
CCOC(=O)c1ccc(NC(=O)CSc2nc(C)cc(=O)[nH]2)cc1	–	–	–	–	?	–	Flu PR8 replic=–
CCOC(=O)C1=C(C)N=C2SC(C)C(=O)N2C1c1ccc(C(=O)OC)cc1 (stereo not given)	–	–	–	–	7.9µM	–
N#Cc1nc(-c2ccc(F)cc2)oc1NCc1cccc2c1OCO2	–	–	–	–	–	·
CCN1CCN(C(=O)C2CCN(C(=O)Nc3ccccc3)CC2)CC1	·	–	–	–	·	·
CCc1ccc(OCC(=O)NNC(=O)c2c(CC)noc2C)cc1	·	–	–	–	·	·
CCS(=O)(=O)Nc1cccc(C2=NN(S(=O)(=O)c3ccc(C)cc3)C(c3cccs3)C2)c1 (stereo not given)	–	?	–	–	13µM	–
O=C1NC(=Nc2ccccc2)S/C1=C\C=C\c1ccco1	?	–	–	14.1µM	4.47µM	?
N#CC(C#N)=Cc1cccn1-c1ccc(S(N)(=O)=O)cc1	–	–	–	–	?	–
O=C(O)CSc1nnc(-c2cc3ccccc3o2)n1-c1ccccc1	–	?	–	–	?	–
O=C(N/N=C/c1ccccn1)c1ccc([N+](=O)[O-])cc1	?	–	–	–	·	·
CCCCC1=CC2=CC(=O)C(C)(OC(=O)CC)C(=O)C2=CN1CCc1c[nH]c2ccccc12 (stereo not given)	?	–	–	–	?	·
COc1ccccc1OCC(O)Cn1c(Br)nc2c1c(=O)[nH]c(=O)n2C (stereo not given)	–	?	–	–	–	·
Clc1ccc2c(N3CCNCC3)ccnc2c1	–	–	·	·	–	·
Cc1cnc(NC(=O)CN(C)S(=O)(=O)c2ccc(Cl)cc2)s1	–	–	–	–	7.9µM	–
COc1cc(Cl)cc(C(c2c(C(=O)O)[nH]c3ccccc23)c2c(C(=O)O)[nH]c3ccccc23)c1O	–	–	–	–	2.51µM	–
O=C(/C=C/c1cccnc1)c1cccc(O)c1	–	–	–	–	?	?
Cc1ccc(S(=O)(=O)N2CCCCCC2)cc1C(=O)Nc1cccnc1	–	–	–	–	–	·
O=C(CSc1nccn1Cc1ccc(Cl)cc1)NC1CCCC1	·	–	·	·	·	·
NS(=O)(=O)c1ccc(NC(=O)CN2CCCc3ccccc32)cc1	–	–	–	–	–	·
Cc1cnc(C(=O)OCC(=O)NC2CCCCCCC2)cn1	–	–	–	–	·	·
CCn1c(=NC(=O)c2cccc(N3C(=O)CCC3=O)c2)sc2c(OC)ccc(OC)c21	–	–	–	–	–	·

Screening results (PubChem)
